In the first assay the test system is RXRa DBDmut IVT, anti-RXR (DBD mutation: RXRa K156A/R161A, NR concentration 90 nM). Put plainly: PBM binding z-score (relative to random genomic background probes); higher = stronger binding; sequences stand for … in GC…GCGATTGACAGCGTAGAATGAAGG
In short, it runs like this: (§1)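 Custom Agilent 4×180K protein-binding microarrays carried double-stranded probes, each with a 34-nt variable region. These regions held direct-repeat seeds, single-nucleotide variants, half-site ablations and random human genomic background sequences. Ligand-free nuclear receptor dimers were incubated on the arrays for 1 h, antibodies against each partner (one per run) detected binding, and scanned fluorescence was regression-normalized. Binding z-scores take the random background probes as reference.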
For the sequence CCAGACAAGTGAAAGGTAACTCAGTCTGGTACGC, the PBM binding z-score was found to be 0.272.

Regarding AGGATGAGGTTATTAAGATCAGGGAATTGCGGTC, the PBM binding z-score was found to be 1.78.

As to ACTAGTTGGTCAGCTGCGGTCACACACAATTCGG, the PBM binding z-score was 0.356.

In turn, TCAGCCAGGTGAAGGTAACTCAGGTACGCAGTCG displayed a PBM binding z-score of 0.397.

Take TAGCCTAGGTCATTCGGGCCAGTATAGTGTCGGC: the PBM binding z-score was 1.79.

Sequence ACTATTAGTTGACTTAGGGCAACCAATACGACGC returned a PBM binding z-score of 0.699.

Sequence ACTAGCGGGCCAAGGGTCACTCAAGATTAGTCCG displayed a PBM binding z-score of 0.364.

GCAAACAGGTGAAACGCAGGTAACTCAGGGTGGC: the PBM binding z-score was -0.459.

Sequence CGTCAAAGTTCAACGAAGGTAACGTAAAGCACGC came in with a PBM binding z-score of 4.2.

Consider ATCGAAAGGTCGAGGTAAGTATAGAGAAAGGGAA, for which the PBM binding z-score is 0.467.

CGTCCAAGGTCAAAGCTAGGTCAGTGAAAGCATT: the PBM binding z-score was 4.1.

As for ATCTCTAGGCAACCAAGTTCAGTGAATGCCGAAC, the PBM binding z-score came out at 0.688.

Sequence TCATATAGGTAAACAGGTGAAATTCCGTAAGTTA gave a PBM binding z-score of 1.58.

TAGCCTAGGTCATTCAGGGGCGAGTATAGAAAGC yielded a PBM binding z-score of 2.29.

Take GCAGCTAGGTCAGGTTGGTCAGCTAACGGGTACG: the PBM binding z-score was 0.319.

For CCTATTTGGTCAGGAGGTCACACACCGGATATGA, the PBM binding z-score was 1.25.

For GATACAGGGTCAGATAGAGGCCAGAGTATGGAAA, the PBM binding z-score is 1.75.

CCGACTGGGGCAGAAAGGTAACCATACCATCCGG came in with a PBM binding z-score of -1.12.

The next assay has as its system RXRa homodimer (NR concentration 180 nM). The assay is described as above. In short, it runs like this: as §1
In turn, GCTCGGAGGACAAGGTCAGATCTTTGTCCGTAGA yielded a PBM binding z-score of 2.46.

For CTACCAAGGTGAGCAAGGTCGTTGATTACTATTC, the PBM binding z-score amounted to 1.03.

The sequence CGTCCAAGATCAAGGTCAGTGAAAGAGACTCGAA yielded a PBM binding z-score of 2.01.

Take AGAATGAGGTTATTAAGATCAGGGAGTTGCGGTC: the PBM binding z-score was 1.78.

Turning to ACAGACAGGTGAGGAAGGTAACTCAGGCTATCAT, the PBM binding z-score stood at 0.267.

Regarding CGTCCATGGTCAGCAGGTCAGTGAAAGCGACGTG, the PBM binding z-score came to 0.937.

In turn, TCTTGTAGATCATAGGTTAAGAAAGCCGAAGCCT showed a PBM binding z-score of 1.34.

As to CAAACTAGGTCACAAAGGTCAAAGTCCGTGCGTA, the PBM binding z-score was 8.41.

Take CTCGAAAGGTCGTGCTAAGGTGAGTATACCAAAC: the PBM binding z-score was found to be 5.25.

As for TCGAGTAGGTTAACAATGGGGCATTCAGCTTTCT, the PBM binding z-score came out at 0.809.

In turn, ACAGACAGGTGATGAAGGTTACTCAGGCTATCAT displayed a PBM binding z-score of 0.748.

Consider AGAACGAGGGCACGCTGAGTTGATACCAGAGTAG, for which the PBM binding z-score was found to be 1.44.

TAGCCTACGTCATTGGGCCAGTATAGTACGCATC gave a PBM binding z-score of -0.232.

Sequence GCGACTGGGGCATAAGCAGGTTACCATAACTTAA displayed a PBM binding z-score of 0.39.

GCTTCTAGGTCAGGTTGGTCAGCTAACGGGTACG returned a PBM binding z-score of 1.08.

For TGCCAAAGTTCAAAGGTAACGTAAGTATCCACAC, the PBM binding z-score was 7.16.

TCTCCGAGGACACGAAAGGTCAGAGCTCGACATC registered a PBM binding z-score of 4.12.

Sequence CCGACTGGGGCAGAAAGGTTACCAAACCATCCGG had a PBM binding z-score of 1.66.

Regarding ACAGACAGGTGTTGAAGGTAACTCAGGCTATCAT, the PBM binding z-score was 0.0702.

Take TCGAGTAGGTTAGCGGCATTCAGAATGGCGTCGA: the PBM binding z-score was determined as 0.000996.

In turn, CCTACTGGGCCATTCACAGGTCATTGATCATATG returned a PBM binding z-score of 1.34.

Sequence AGAATGAGGTTATACGTAAATCAGGGAAGAAAGT yielded a PBM binding z-score of 2.06.

In turn, CCAGACAAGTGAAAGGTAACTCAGTCTGGTACGC yielded a PBM binding z-score of 0.604.

As for AGGATGAGGTTATTAAGATCAGGGAATTGCGGTC, the PBM binding z-score came out at 1.9.

In turn, ACTAGTTGGTCAGCTGCGGTCACACACAATTCGG displayed a PBM binding z-score of 0.636.

TCAGCCAGGTGAAGGTAACTCAGGTACGCAGTCG: the PBM binding z-score amounted to 0.607.

For the sequence TAGCCTAGGTCATTCGGGCCAGTATAGTGTCGGC, the PBM binding z-score was determined as 3.07.

ACTATTAGTTGACTTAGGGCAACCAATACGACGC yielded a PBM binding z-score of 0.621.

In turn, ACTAGCGGGCCAAGGGTCACTCAAGATTAGTCCG yielded a PBM binding z-score of 4.

In turn, GCAAACAGGTGAAACGCAGGTAACTCAGGGTGGC came in with a PBM binding z-score of 0.616.

In turn, CGTCAAAGTTCAACGAAGGTAACGTAAAGCACGC registered a PBM binding z-score of 4.5.

On to ATCGAAAGGTCGAGGTAAGTATAGAGAAAGGGAA, for which the PBM binding z-score amounted to 4.6.

CGTCCAAGGTCAAAGCTAGGTCAGTGAAAGCATT registered a PBM binding z-score of 6.47.

ATCTCTAGGCAACCAAGTTCAGTGAATGCCGAAC gave a PBM binding z-score of 0.505.

TCATATAGGTAAACAGGTGAAATTCCGTAAGTTA returned a PBM binding z-score of 1.07.

Sequence TAGCCTAGGTCATTCAGGGGCGAGTATAGAAAGC yielded a PBM binding z-score of 2.79.

As for GCAGCTAGGTCAGGTTGGTCAGCTAACGGGTACG, the PBM binding z-score was 1.04.

On to CCTATTTGGTCAGGAGGTCACACACCGGATATGA, for which the PBM binding z-score worked out at 5.03.

GATACAGGGTCAGATAGAGGCCAGAGTATGGAAA had a PBM binding z-score of 4.42.

Turning to CCGACTGGGGCAGAAAGGTAACCATACCATCCGG, the PBM binding z-score is 0.166.

For another assay, the system named is THRa:RXRa (NR concentration 90 nM, RXRa partner concentration 90 nM). The assay is described as above. Summed up: as §1
Take GCTCGGAGGACAAGGTCAGATCTTTGTCCGTAGA: the PBM binding z-score is 3.17.

Take CTACCAAGGTGAGCAAGGTCGTTGATTACTATTC: the PBM binding z-score is 2.77.

Take CGTCCAAGATCAAGGTCAGTGAAAGAGACTCGAA: the PBM binding z-score was found to be 2.86.

Turning to AGAATGAGGTTATTAAGATCAGGGAGTTGCGGTC, the PBM binding z-score was found to be 2.17.

Consider ACAGACAGGTGAGGAAGGTAACTCAGGCTATCAT, for which the PBM binding z-score came out at 0.957.

Take CGTCCATGGTCAGCAGGTCAGTGAAAGCGACGTG: the PBM binding z-score is 0.887.

For the sequence TCTTGTAGATCATAGGTTAAGAAAGCCGAAGCCT, the PBM binding z-score is 0.458.

Sequence CAAACTAGGTCACAAAGGTCAAAGTCCGTGCGTA registered a PBM binding z-score of 4.52.

Turning to CTCGAAAGGTCGTGCTAAGGTGAGTATACCAAAC, the PBM binding z-score amounted to 4.61.

TCGAGTAGGTTAACAATGGGGCATTCAGCTTTCT: the PBM binding z-score turned out to be 0.284.

With ACAGACAGGTGATGAAGGTTACTCAGGCTATCAT, the PBM binding z-score stood at 0.904.

Regarding AGAACGAGGGCACGCTGAGTTGATACCAGAGTAG, the PBM binding z-score was found to be 1.74.

Sequence TAGCCTACGTCATTGGGCCAGTATAGTACGCATC showed a PBM binding z-score of -0.688.

As for GCGACTGGGGCATAAGCAGGTTACCATAACTTAA, the PBM binding z-score came to 0.914.

In turn, GCTTCTAGGTCAGGTTGGTCAGCTAACGGGTACG came in with a PBM binding z-score of 2.47.

With TGCCAAAGTTCAAAGGTAACGTAAGTATCCACAC, the PBM binding z-score stood at 3.44.

TCTCCGAGGACACGAAAGGTCAGAGCTCGACATC: the PBM binding z-score is 4.36.

In the case of CCGACTGGGGCAGAAAGGTTACCAAACCATCCGG, the PBM binding z-score is 0.905.

As to ACAGACAGGTGTTGAAGGTAACTCAGGCTATCAT, the PBM binding z-score amounted to 0.786.

For the sequence TCGAGTAGGTTAGCGGCATTCAGAATGGCGTCGA, the PBM binding z-score was -0.647.

Sequence CCTACTGGGCCATTCACAGGTCATTGATCATATG returned a PBM binding z-score of 2.01.

Take AGAATGAGGTTATACGTAAATCAGGGAAGAAAGT: the PBM binding z-score is 2.17.

Regarding CCAGACAAGTGAAAGGTAACTCAGTCTGGTACGC, the PBM binding z-score turned out to be 0.291.

AGGATGAGGTTATTAAGATCAGGGAATTGCGGTC showed a PBM binding z-score of 2.24.

Take ACTAGTTGGTCAGCTGCGGTCACACACAATTCGG: the PBM binding z-score is 2.65.

For the sequence TCAGCCAGGTGAAGGTAACTCAGGTACGCAGTCG, the PBM binding z-score was 1.8.

As to TAGCCTAGGTCATTCGGGCCAGTATAGTGTCGGC, the PBM binding z-score stood at 3.16.

In the case of ACTATTAGTTGACTTAGGGCAACCAATACGACGC, the PBM binding z-score was 1.66.

Sequence ACTAGCGGGCCAAGGGTCACTCAAGATTAGTCCG gave a PBM binding z-score of 2.62.

GCAAACAGGTGAAACGCAGGTAACTCAGGGTGGC gave a PBM binding z-score of 1.52.

As to CGTCAAAGTTCAACGAAGGTAACGTAAAGCACGC, the PBM binding z-score came out at 4.52.

As to ATCGAAAGGTCGAGGTAAGTATAGAGAAAGGGAA, the PBM binding z-score is 2.58.

CGTCCAAGGTCAAAGCTAGGTCAGTGAAAGCATT came in with a PBM binding z-score of 4.57.

Regarding ATCTCTAGGCAACCAAGTTCAGTGAATGCCGAAC, the PBM binding z-score is 0.9.

TCATATAGGTAAACAGGTGAAATTCCGTAAGTTA: the PBM binding z-score was determined as 0.752.

Sequence TAGCCTAGGTCATTCAGGGGCGAGTATAGAAAGC returned a PBM binding z-score of 4.54.

For the sequence GCAGCTAGGTCAGGTTGGTCAGCTAACGGGTACG, the PBM binding z-score worked out at 1.57.

In turn, CCTATTTGGTCAGGAGGTCACACACCGGATATGA had a PBM binding z-score of 3.54.

As for GATACAGGGTCAGATAGAGGCCAGAGTATGGAAA, the PBM binding z-score was determined as 3.16.

In turn, CCGACTGGGGCAGAAAGGTAACCATACCATCCGG gave a PBM binding z-score of 0.0799.
